Hits are enriched below; roughly 27% of the tested compounds scored in any of these assays.
CYP2C19 inhib: blocks human cytochrome P450 2C19; P33261; CYP2C19 Supersomes, luciferin-H EGE luminescence, 30 min; inhibition, % at 5 µM; actives 21% (n = 96,000);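 active = CYP2C19 inhibition above a set limit at 5 µM in the primary screen, cut at about 50% in these data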;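 also: plate controls were negative control wells for no effect and 2.5 mM tranylcypromine positive control for full effect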
CYP2C19 activ: increases human CYP2C19 enzyme activity | activation factor at 5 µM | recombinant CYP2C19, luciferin-H EGE luminescence; stronger effect = higher value; 0 = fully inhibited enzyme, 1 = untreated enzyme | 96,000 tested, under 10 active | P33261;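 active = activation factor of at least 2 at 5 µM in the primary screen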;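 also: 0 = wells with 2.5 mM tranylcypromine and 1 = vehicle-only wells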
Cav32 inh: human Cav3.2 channel inhibition, primary screen; Cav3.2-expressing cells, Fluo-4 calcium fluorescence FDSS; stronger effect = lower value; B-score at 10 µM; actives 4% (n = 100,000);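 active = single-dose well whose peak fluorescence ratio is a statistical outlier from its plate by either plate-standardised score or position-corrected B-score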
CYP2C9 inhib: human CYP2C9 inhibition; P11712; CYP2C9 Supersomes, luciferin-H conversion, luminescence; inhibition, % at 5 µM; actives 20% (n = 96,000); AID 777;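 active = blocking of liver enzyme CYP2C9 beyond about 50% at 5 µM, limit read from the data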
CYP2C9 activ: CYP2C9 (human) activation | recombinant CYP2C9, luciferin-H conversion, luminescence; stronger effect = higher value; factor 1 = untreated enzyme, 0 = blocked | actives 1.4% (n = 96,000) | activation factor at 5 µM | AID 1024;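 active = activation factor of 2 or more for CYP2C9 at a 5 µM dose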;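 also: 0 = sulfaphenazole-blocked wells and 1 = vehicle-only wells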
* marks the source's active call; other numbers are inactive results; . = no result given.

SMILES	CYP2C19 inhib	CYP2C19 activ	Cav32 inh	CYP2C9 inhib	CYP2C9 activ
O=C(c1ccco1)N1CCN(C(c2ccccc2F)c2nnnn2CC2CCCO2)CC1 (stereo not drawn)	23.7	0.8	0.589	70.7*	0.3
O=C1/C(=C\Nc2ccc(Cl)cc2)CCN1c1ncccn1	20.1	0.8	0.263	44.9	0.6
CCOC(=O)Nc1sc(=S)n(C)c1C	.	.	0.553	.	.
CC(=O)c1ccc(N2CCN(C(=O)c3cc(-c4ccc5c(c4)OCO5)nc4ccccc34)CC2)cc1	36.7	0.6	.	62.5*	0.4
Cc1cc(OCc2nc(-c3cccnc3)no2)c(C)cc1Br	23.5	0.8	-1.06	-11.0	1.1
COc1cc(OC)cc(C(=O)NCCN2CCOCC2)c1	2.1	1	0.529	-15.2	1.2
CC(=O)Nc1ccc(OC(F)(F)C(F)C(F)(F)F)c(NC(C)=O)c1 (stereo not drawn)	-16.0	1.2	0.292	-14.9	1.1
Cc1cccc(N(CC(=O)N/N=C/c2cc([N+](=O)[O-])ccc2Cl)S(C)(=O)=O)c1C	52.8*	0.5	-5.51*	33.1	0.7
Cc1csc(SCc2ccc(C(=O)O)cc2)n1	-4.9	1	1.66	-4.3	1
COc1ccc(NCc2nnc(SCC(=O)c3ccc(OC)cc3)n2C)cc1	19.0	0.8	0.441	11.8	0.9
O=C(CC1Nc2ccccc2NC1=O)NC1CCCCC1 (stereo not drawn)	10.7	0.9	.	-122.4	2.2*
COC(=O)c1ccc(OCC(=O)Nc2nn(-c3ccccc3)nc2C(N)=O)cc1	-7.3	1.1	0.424	-0.3	1
Cc1cccc2cc(CN(Cc3ccccc3)C(=O)c3cccc(F)c3)c(Cl)nc12	41.9	0.6	-2.74	62.2*	0.4
CCOC(=O)c1c(C)c(C(=O)N2CCCCCC2)c(C)n1C	26.9	0.7	0.185	-5.5	1.1
CCCCn1c(-c2nonc2N)nc2ccccc21	6.2	0.9	-3.49	26.8	0.7
C=C(C)c1cccc(C(C)(C)NC(=O)N2CCCC2)c1	.	.	0.708	.	.
Cc1cc(C)nc(-n2nc(C)cc2Nc2ccccc2)n1	9.5	0.9	.	-1.2	1
CCN(CC(O)COc1ccc(OCC(O)CN(CC)C2CCCCC2)cc1)C1CCCCC1 (stereo not drawn)	.	.	0.812	.	.
CCOc1ccccc1NC(=O)c1ccc(Cl)c(NC(=O)CC(c2ccccc2)c2ccccc2)c1	50.7*	0.5	-2.79	79.8*	0.2
Cc1cccc(N2CCN(C(c3cccs3)c3nnnn3C(C)(C)C)CC2)c1C (stereo not drawn)	44.8	0.6	-6.36*	53.6*	0.5
O=C(C1=C[C@@H](c2coc3ccccc3c2=O)C[C@@H](OCCCCO)O1)N1CCN(Cc2ccc3c(c2)OCO3)CC1	.	.	1.33	.	.
COC(=O)c1cccc(NC(=O)c2nn(C(C)C)c(=O)c3ccccc23)c1	7.1	0.9	-0.996	39.0	0.6
C=C(Cl)COc1ccc2c(CCCC)cc(=O)oc2c1	91.3*	0.1	-1.3	91.7*	0.1
CC(=O)C1=C(C)OC(N)=C(C#N)C1c1ccco1 (stereo not drawn)	36.5	0.6	-0.226	-3.9	1
CCCCCC#CCC#CCC#CCC#CCCCC(=O)O	.	.	-0.511	.	.
SMILES	CYP2C19 inhib	CYP2C19 activ	Cav32 inh	CYP2C9 inhib	CYP2C9 activ
CCCn1c(SCC(=O)Nc2ccc(OCC)cc2)nnc1C(C)C	.	.	0.352	.	.
CC(C)Cn1c(=O)c(C(=O)NCc2ccccn2)c(O)c2ccccc21	17.1	0.8	-4.66	17.4	0.8
Cc1cccc(C)c1OCC(=O)Nc1oc(-c2ccccc2)c(-c2ccccc2)c1C#N	.	.	-3.19	.	.
Cn1nc(C(F)(F)F)c(/C=N/OC(=O)c2ccccc2)c1SCc1ccc(Cl)cc1	11.5	0.9	-0.318	12.1	0.9
CN(c1ccc(C(=O)NCCSCc2ccccc2)cc1)S(=O)(=O)c1ccccc1	37.0	0.6	-3.3	68.7*	0.3
Cc1cc(C(=O)OCc2nc3ccccc3s2)c(C)o1	28.9	0.7	.	5.6	0.9
Cc1cc(C(F)(F)F)nn1CC(=O)NNC(=S)Nc1ccc(Cl)cc1	21.9	0.8	-0.711	30.6	0.7
CS(=O)(=O)N(CC(=O)NCc1ccncc1)c1ccc(Cl)c(Cl)c1	100.3*	0	0.84	99.0*	0
Cc1cc2ncn(C(=O)N3CCC(C)CC3)c2cc1C	.	.	-6.47*	.	.
Cc1cccc(NC(=S)NNC(=O)CCn2cc(C)cn2)c1	28.7	0.7	0.248	21.2	0.8
CCN(CC(=O)NCCc1ccc(S(N)(=O)=O)cc1)Cc1nc2ccccc2c(=O)[nH]1	13.3	0.9	0.645	65.9*	0.3
O=C(Nc1nc(-c2ccccc2)cs1)C1CCCN(S(=O)(=O)c2cccc([N+](=O)[O-])c2)C1 (stereo not drawn)	47.8	0.5	-6.07*	62.0*	0.4
CN(NC(=O)c1ccc(Cl)cc1)c1cccc(Cl)n1	55.5*	0.4	-0.0202	-21.7	1.2
CC(C)(C)SCCNC(=O)CSc1ccccc1	.	.	0.166	.	.
O=C1C2C(C(=O)N1CCc1ccccc1)C1C=CC2C12CC2 (stereo not drawn)	92.0*	0.1	0.438	29.3	0.7
Cc1ccccc1-c1nc2cc(N)ccc2o1	33.3	0.7	1.34	27.2	0.7
O=C(Cn1c(-c2cncs2)nc2ccccc21)NCc1ccccc1	80.2*	0.2	0.559	22.5	0.8
COCCN1C(=O)N[C@@H](CCc2ccccc2)[C@H](C(=O)OC)[C@H]1C	.	.	1.12	.	.
COCCn1nnnc1C(c1cc2cc(C)cc(C)c2[nH]c1=O)N1CCN(c2ccccc2F)CC1 (stereo not drawn)	34.7	0.7	-0.569	78.2*	0.2
O=C(Cc1cccs1)Nc1ccc(Cl)cc1	94.4*	0.1	-0.929	64.0*	0.4
COc1ccc(S(=O)(=O)N2CCCN(S(=O)(=O)c3ccc(OC)cc3C)CC2)c(C)c1	22.6	0.8	0.0716	-108.8	2.1*
c1ccc(Cn2nnnc2C(c2cccs2)N2CCOCC2)cc1 (stereo not drawn)	63.0*	0.4	0.542	4.6	1
Fc1ccccc1CSc1ncn[nH]1	.	.	0.859	.	.
N#CC1=C2SCN(Cc3ccccc3)CN2C(=O)CC1c1ccccc1F (stereo not drawn)	42.0	0.6	-0.0044	64.7*	0.4
O=S(=O)(c1ccc(F)c2ccccc12)N1CCCCC1	21.4	0.8	-1.23	-366.6	4.7*
SMILES	CYP2C19 inhib	CYP2C19 activ	Cav32 inh	CYP2C9 inhib	CYP2C9 activ
CC1=C(C(=O)Nc2ccc(Br)cc2)C(c2ccco2)NC(=O)N1 (stereo not drawn)	8.8	0.9	0.271	2.2	1
CC1(C)Cc2c(C#N)c(NCc3ccco3)nc(-c3ccco3)c2CO1	-3.0	1	-0.753	19.1	0.8
O=C(NCCCN=C1NS(=O)(=O)c2ccccc21)c1ccncc1	21.5	0.8	0.565	79.8*	0.2
O=S(=O)(Nc1ccc(Cl)c(C(F)(F)F)c1)c1cnc[nH]1	95.7*	0	-1.45	99.2*	0
CC(=O)Nc1cc(S(=O)(=O)Nc2ccc(C)cc2)c(C)cc1C	13.0	0.9	.	19.0	0.8
COCC(C)n1c(C)cc(C(=O)COC(=O)c2c(C)nn(-c3ccccc3)c2C)c1C (stereo not drawn)	61.8*	0.4	-2.31	40.6	0.6
CCOC(=O)C(C)Sc1nnc2n1C(C)(C)Cc1ccccc1-2 (stereo not drawn)	.	.	1.58	.	.
COc1cc(/C=C2/C(=N)N3OC(C)=CC3=NC2=O)ccc1OCCOc1ccc(C)cc1	10.1	0.9	-0.0411	12.7	0.9
Nc1nonc1C(=O)NCCNC(=O)c1cccs1	2.8	1	-0.149	-12.5	1.1

Screening data as filed in PubChem BioAssay.
